Source: PubChem BioAssay (NCI)
The panel holds about 83,000 compounds, 20% with a hit somewhere; the sample as a whole holds those more often.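 Negative percent growth values reflect cell death: -40 means 40% of the cells present at the start died, and -100 means all died.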 Activity calls are given as the source filed them. The calls were made as follows: active = growth percent below 10; inactive = the rest.

Tested on: HL-60(TB) leukemia
Experiment: NCI-60 one-dose screen, 48 h (100 = growth as untreated, 0 = no growth, -100 = all killed)
Settings: 10 µM unless noted

Row | SMILES | growth
1 | CN(C)CCOc1nc2c3cccnc3cc(-c3cccc(Cl)c3)c2c2ncccc12 | -20.4% (active)
2 | N#Cc1c(N2CCOCC2)nc(=S)[nH]c1-c1ccco1 | 70.7% (inactive)
3 | c1ccc(Nc2nc3c(s2)CCc2c[nH]cc2-3)nc1 | 2.15% (active)
4 | Brc1ccc(Br)nn1 | -32.7% (active)
5 | Clc1ccc(-c2cn3ccsc3n2)c(Cl)c1Cl | 85.7% (inactive)
6 | CSc1nc(-c2ccco2)c(C#N)c(=O)n1C | 95.9% (inactive)
7 | Cc1cc([C@@H](C)Nc2ccccc2C(=O)O)c2nc(N3CCOCC3)cc(=O)n2c1 | 26.7% (inactive)
8 | COc1ccccc1CNCCN1C(=O)c2ccc3c4c(ccc(c24)C1=O)C(=O)N(CCNCc1ccccc1OC)C3=O | -71.8% (active)
9 | Cc1nn(-c2ccccc2)nc1C(=O)Nc1ccccc1C(=O)NCC1CC1 | 95.8% (inactive)
10 | CCOC(=O)C(Nc1ccccc1)C(=O)OCC | 101% (inactive)
11 | CN(CC(=O)N(Cc1ccc(C2CCCCC2)cc1)c1ccc(C(=O)O)cc1)S(=O)(=O)c1c(F)c(F)c(F)c(F)c1F | -28.6% (active)
12 | CCOC(=O)/C(C#N)=C(/CC)OCC | 95% (inactive)
13 | Cc1cc(N(CCNc2ccnc3cc(Cl)ccc23)Cc2ccc3c(c2)OCO3)nc(N2CCCC2)n1 | -61.9% (active)
14 | NNC(=O)c1ccccc1N | 122% (inactive)
15 | CN1CCN(CCCOc2cccc3nc(Nc4cc(Cl)cc(Cl)c4)ccc23)CC1 | 56.4% (inactive)
16 | CCSC1=NC2C(N(CC)C(=O)N2CC)N1/N=C/C=C/c1ccccc1[N+](=O)[O-] (configuration not stated) | -49.4% (active)
17 | CC(=O)c1c(OCC#N)ccc2c(C)cc(=O)oc12 | 81.6% (inactive)
18 | COc1ccc(CNC(=O)c2c(C)n([O-])c3ccccc3[n+]2=O)cc1 | 101% (inactive)
19 | Cc1ccc(C(=O)NC2c3ccccc3Oc3ccccc32)cc1 | -3.42% (active)
20 | CCN(CC)CCNC(=O)c1c(C)[nH]c(/C=C2\C(=O)Nc3ccc(F)cc32)c1C | -23% (active)
21 | COc1cc2c(/C=C3/C(=O)Nc4ccc(O)cc43)c(Cl)n(Cc3cc(OC)c(OC)c(OC)c3)c2cc1C | -33.7% (active)
22 | NS(=O)(=O)c1ccc(CN2C(=O)c3cccc4cccc(c34)C2=O)cc1 | 98.6% (inactive)
23 | COc1ccc(C2C(c3ccccc3)C(=O)N2c2cc(OC)c(OC)c(OC)c2)cc1I (configuration not stated) | -31.6% (active)
24 | COc1ccc(-c2cc(/C=C/C(=O)c3ccc(OC)c(OC)c3)[nH]n2)cc1 | -43.7% (active)
25 | CCNC(=O)Nc1nc2ccc(Oc3ccnc(C(=O)NC)c3)cc2s1 | 94.7% (inactive)
26 | OCCNc1nc(Nc2ccc(Cl)c(Cl)c2)nc2ccccc12 | 44.4% (inactive)
27 | C1CCN(c2nc(N3CCCCC3)nc(N3CCOCC3)n2)CC1 | 112% (inactive)
